{"source": "paper PMC4931317", "molecular_target": "U3 small nucleolar RNA-associated protein 4 (UniProt Q06679)", "sequence (Q06679 whole entry)": "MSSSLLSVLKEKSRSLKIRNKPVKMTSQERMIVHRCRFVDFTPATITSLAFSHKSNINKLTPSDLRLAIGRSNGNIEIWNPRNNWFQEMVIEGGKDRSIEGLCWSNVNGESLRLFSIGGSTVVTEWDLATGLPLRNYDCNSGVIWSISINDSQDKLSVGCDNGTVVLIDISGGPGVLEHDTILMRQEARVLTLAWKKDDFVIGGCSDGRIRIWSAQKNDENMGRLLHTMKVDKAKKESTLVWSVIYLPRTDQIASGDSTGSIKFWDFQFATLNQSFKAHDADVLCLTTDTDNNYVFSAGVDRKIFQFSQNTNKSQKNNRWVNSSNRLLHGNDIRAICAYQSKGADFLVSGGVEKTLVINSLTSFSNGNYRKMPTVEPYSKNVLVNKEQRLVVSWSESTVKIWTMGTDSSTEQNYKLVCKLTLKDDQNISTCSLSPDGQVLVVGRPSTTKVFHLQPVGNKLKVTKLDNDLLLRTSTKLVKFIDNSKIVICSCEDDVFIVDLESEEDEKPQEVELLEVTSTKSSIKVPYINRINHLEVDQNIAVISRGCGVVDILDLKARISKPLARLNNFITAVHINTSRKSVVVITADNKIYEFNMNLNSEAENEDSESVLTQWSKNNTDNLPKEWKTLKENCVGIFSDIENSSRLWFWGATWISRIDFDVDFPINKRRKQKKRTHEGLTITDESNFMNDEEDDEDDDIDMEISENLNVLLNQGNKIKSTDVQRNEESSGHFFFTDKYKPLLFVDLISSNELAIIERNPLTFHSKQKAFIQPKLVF", "test": "cross-link between two proteins"}
{"substance": "U3 small nucleolar RNA-associated protein 8, P53276", "values": [{"measurement": "listed as a hit", "value": "yes"}]}
